Measured values: ChEMBL document CHEMBL3988442, “University of Dundee, Small-Polar-MMV Screening Library” (2021)
Among all 48,000 compounds or so, about 13,000 (27%) showed an effect of 50% or more. The list shows a part of the results.

system: Wolbachia pipientis; experiment: Anti-Wolbachia Cell-Based Screen; assay type: functional; parameters: scale not given: in the data most compounds retested in dose-response had high values; conditions: 5 µM

| Structure (SMILES) | Percent Effect |
| --- | --- |
| O=C(Nc1ccc(-n2cccn2)cc1)N1CCOCC(O)C1 (stereo not given) | 0.445% |
| O=C1NCC2(CCCN(Cc3ccccc3F)C2)Oc2ccccc21 (stereo not given) | -7.876% |
| CCN1CC(CN(C)Cc2nc(-c3ccc(F)cc3F)oc2C)CC1=O (stereo not given) | 223.2% |
| Cc1nnc2n1CCN(C(=O)CN1C(=O)CSc3ccccc31)C2 | -16.29% |
| CC1CCN(S(=O)(=O)NCC2CCOc3ccccc3C2)CC1 (stereo not given) | -7.362% |
| CNC(=O)Cc1noc(-c2cc3c(s2)CCCCCC3)n1 | -5.82% |
| O=C(c1cc(C2CC2)nc2onc(-c3ccccc3)c12)N1CC(O)C1 | 1.744% |
| COc1c(CNCc2ccc(C(=O)NC3CC3)cc2)c(C)nn1C.Cl | -2.896% |
| Cc1occc1C(=O)N1CCCN(Cc2cnn(C(C)C)c2)CC1 | -5.086% |
| CCNS(=O)(=O)C1CCN(C(=O)c2c(F)cc(F)cc2F)C1 (stereo not given) | -5.983% |
| CCN1CCN(C)C2(CCN(Cc3ccc(C)o3)CC2)C1=O.O=C(O)C(F)(F)F.O=C(O)C(F)(F)F | -15.65% |
| Cc1noc(C)c1CN1C(=O)[C@H]2CC[C@@H]1CN(Cc1cccc(O)c1)C2 | -12.83% |
| Cc1noc([C@H]2C[C@H]3OCC[C@H]3N(Cc3scnc3C)C2)n1.O=C(O)C(F)(F)F.O=C(O)C(F)(F)F | -0.107% |
| C=C(C)CNc1ccc(C(=O)N(CC)Cc2nccn2C)cn1 | -22.79% |
| Cc1nc(N2CCN(S(C)(=O)=O)CC2)cc(-n2cnc(C)c2C)n1 | -12.66% |
| O=C(c1nnn(-c2ccccc2F)c1-c1ccccn1)N1CCSCC1 | 6.252% |
| O=C(c1ncccc1O)N1CCc2c(ncnc2N2CCOCC2)C1 | -10.43% |
| CCOCCNC(=O)Cc1cccc(I)c1 | 3.378% |
| Cl.O=C(Cn1c(-c2ccco2)cc2cccnc21)N1CCCC1 | 109.6% |
| Cn1cccc1C(=O)N1C[C@H]2CN(CCN3CCCC3)C(=O)[C@H]2C1 | -3.388% |
| CC(NC(=O)c1ccc(C(N)=O)cc1)c1cccc(N2CCOC2=O)c1 (stereo not given) | 7.135% |
| Fc1ccc(-c2nnc(CN3CCCC3Cn3cncn3)o2)cc1 (stereo not given) | -1.304% |

| Structure (SMILES) | Percent Effect |
| --- | --- |
| CN(C)C(=O)CN1CCC2(CC1)CC(=O)c1c(ccc3ccccc13)O2 | 104.8% |
| CC(CNC(=O)N1CCN(c2ncccn2)CC1)Cc1cccs1 (stereo not given) | -35.53% |
| Cc1ccc(N(CC(=O)NCc2nnc3n2CCC3)S(C)(=O)=O)cc1 | -5.606% |
| COc1ccc(-n2ccc(CNCc3cccc(OC)c3)n2)cc1 | -0.2636% |
| O=C(NCC1(O)CCOc2ccccc21)Nc1ccc2c(c1)OCO2 (stereo not given) | 5.05% |
| Cn1cc(CN2C[C@@H]3COC[C@]3(COc3ccc(C#N)cn3)C2)cn1 | -1.317% |
| Cc1ncc(CNCCO)c2cc(C(=O)c3ccc(Br)cc3)oc12.Cl | 215.6% |
| Cn1nc(C2CCCC2)c(-c2ccc3c(c2)OCO3)c1N | -8.229% |
| Cc1cnn(CCC(=O)N2CCCC(c3nc(C)no3)C2)c1 (stereo not given) | 6.871% |
| CCc1ncnc2c1CCN(CC(=O)N(C)C)CC2.O=C(O)C(F)(F)F | 107.9% |
| c1cnnc(N2CCCC2CNc2nc3ccccc3o2)c1 (stereo not given) | 0.7954% |
| OCCN1CCN(CC2(O)CCCCC2)CC1 | -8.643% |
| Cc1nc(CN2CCC3(CC2)NC(=O)CC3c2cccnc2)cs1 (stereo not given) | 101% |
| CN1CCOC(CNC(=O)Cc2coc(-c3ccccc3)n2)C1 (stereo not given) | 107.6% |
| N#Cc1cccnc1N[C@@H]1c2ccccc2C[C@@H]1O | 4.876% |
| CCn1cc(CN2CCCN(C(=O)c3ccc(C)nc3)CC2)cn1 | 109.5% |
| Cc1cc(C(=O)NCCCn2nccc2C2CC2)c(=O)[nH]c1C | -16.3% |
| CN1C(=O)CC2(CCN(S(=O)(=O)N(C)C)CC2)c2ccccc21 | -6.476% |
| OC1(CNCc2noc(Cc3ccccc3)n2)CNCCOC1 (stereo not given) | 7.869% |
| N#Cc1cccc(NC(=O)N[C@H](CO)c2ccccc2)c1 | -16.24% |
| c1cncc(CN2CCCCC2c2ccc(Nc3cnccn3)nc2)c1 (stereo not given) | 73.84% |
| O=C1CCC2(CCN(c3cccc(C(F)(F)F)n3)CC2)CN1CCO | 4.395% |

| Structure (SMILES) | Percent Effect |
| --- | --- |
| CC(C)c1nnc(CN2CCCC(c3cc(C(N)=O)[nH]n3)C2)o1 (stereo not given) | 107% |
| O=C1CCC(C(=O)NCc2nncn2-c2ccccc2)CN1 (stereo not given) | 3.893% |
| O=C(CSCC1CC1)N1CCCN(Cc2ccc(F)cc2)CC1 | 113.6% |
| CCCC(=O)Nc1cc(C(=O)NC(C)Cc2ccncc2)ccc1C (stereo not given) | 2.128% |
| N#CC1(NC(=O)COC(=O)Cn2cccn2)CCCC1 | 0.9044% |
| NC(=O)c1cccc(CCNCc2cccs2)c1 | 0.5417% |
| COCC(O)CN1CCC(=O)N(CC=C(C)C)Cc2ccccc21 (stereo not given) | 122.6% |
| Cc1nnc(CN(Cc2ccc(Cl)c(Cl)c2)C2CC2)o1 | 12.83% |
| O=C(c1cc(F)cc(F)c1)N1CCC2(CC1)CC2 | 32.79% |
| CC(=O)N1CC(=O)N(c2ccccc2)CC12CCN(Cc1ccoc1)C2.O=C(O)C(F)(F)F (stereo not given) | 103.1% |
| CCN(CC)C(=O)CCNC(=O)c1ccccc1N1CCOCC1 | -16.45% |
| CC(C)(C)c1cc(NC(=O)CN2CCC(N3CCNC3=O)CC2)on1 | 95.17% |
| CC(C)OCCOCc1cccc(NC(=O)NCc2ccccn2)c1 | 14.04% |
| O=C(O)c1c[nH]c2cc(NS(=O)(=O)c3cccc(F)c3F)ccc12 | 98.18% |
| COCCN1CCC2(CC1)CN(C(C)=O)c1ccc(C)cc12.O=C(O)C(F)(F)F | 24.24% |
| CC(C)c1cc(NC(=O)CN2CCc3c(nc(C(C)C)n3C)C2)on1 | 6.487% |
| CCS(=O)(=O)N1C[C@H]2CN(c3cnn(C)c3)C(=O)[C@H]2C1 | -14.71% |
| Cn1cc(CN2CCCn3cnc(CN4CCCC4=O)c3C2)cn1 | -11.95% |
| O=C(c1ccc(NCc2ccco2)nc1)N1CCc2ccccc21 | 16.32% |
| CC(=O)N1[C@H](Cn2cncn2)C[C@@H]2CN(Cc3nccs3)CC[C@@H]21 | 4.372% |
| NC(=O)C1CCCN(C(=O)c2cnc3c(cnn3C3CCCC3)c2)C1 (stereo not given) | -9.879% |
| CCNC(=O)NC(=O)CN1CCC(c2c[nH]c3ccc(OC)cc23)CC1 | -12.44% |

| Structure (SMILES) | Percent Effect |
| --- | --- |
| O=C(C1CC1)N1C[C@H]2CCCN(S(=O)(=O)c3ccc4c(c3)CCC4)[C@H]2C1 | 109.7% |
| CN(Cc1ccccn1)C(=O)[C@H]1CO[C@H]2CCN(CC3CC3)C[C@H]2C1.O=C(O)C(F)(F)F.O=C(O)C(F)(F)F | 99.36% |
| CN(Cc1ccc(Cl)c(F)c1)C(=O)c1ccncc1F | 5.158% |
| CCOC(=O)CNC(=O)C1OC(c2ccccc2)=NN1C(C)=O (stereo not given) | 105.7% |
| CC(C)c1nc(C2CCCN(C(=O)c3nccn4ccnc34)C2)no1 (stereo not given) | 101.8% |
| N#Cc1ccc(NCC(=O)Nc2ncn(Cc3cccnc3)n2)cc1 | 2.258% |
| CCN(CC)C1(Cc2cc(-c3ccccn3)on2)COC1 | -7.749% |
| COC(=O)c1ccccc1C(=O)N(CCN(C)C)Cc1sccc1C | -10.61% |
| CCOC(=O)N1CCN(C(=O)c2sc(-c3ccc(F)cc3)nc2C)CC1 | 5.729% |
| Cc1ccc(CNC(=O)NC2CCN(CC(F)F)CC2)cc1 | -0.1084% |
| COCc1nc(CN2CCN(c3ccc(OC)cc3)C(=O)C2C)no1 (stereo not given) | 94.02% |
| Cc1occc1C(=O)N1CCn2cnc(COCC3CC3)c2C1 | -3.111% |
| CC(C)(C)C(=O)NCCCc1nc2ccccc2[nH]1 | 0.1098% |
| CC(C)c1cccc(NC(=O)Cn2c(=O)n(C)c(=O)c3sccc32)c1 | 155.2% |
| CCc1cnc(N2C[C@H]3CN(Cc4ccc(OC)cc4)C(=O)[C@H]3C2)nc1 | -6.562% |
| O=C1OC2(CCNCC2)CN1CC(=O)N1CCC1c1cccs1 (stereo not given) | -13.03% |
| CC(C)C(C)n1nccc1NC(=O)Cn1cnc2ccccc21 (stereo not given) | 92.25% |
| CCn1cnnc1CNC(=O)N1CCC(OCc2ccccc2)CC1 | 128.6% |
| CCc1ccc(C(=O)Nc2ccc3c(c2)N(C)CCN(C)C3)o1 | 68.84% |
| COc1cccc(S(=O)(=O)NC(=O)COC2CCCC2)c1 | 0.104% |
| CCNC(=O)N1CC2=CC(C)(C)COc3ccc(OC)c(c32)C1 | 61.47% |
| COCCN1CCN(Cc2cccc(C(=O)N(C)C)c2)CC1C (stereo not given) | -4.413% |

| Structure (SMILES) | Percent Effect |
| --- | --- |
| O=C(c1cccc2c1OCO2)N1CCCC1c1noc(C2CC2)n1 (stereo not given) | -8.169% |
| CCC(=O)N1CCC(Oc2ccc(C(=O)NCCN(C)C)cc2Cl)CC1 | 19.63% |
| CC(=O)Nc1nc(C2CCN(C(=O)c3cncs3)CC2)cs1 | 107.2% |
| Cc1cccc(C(=O)N2CCCC(c3nccn3Cc3cscn3)C2)n1 (stereo not given) | 13.18% |
| CN1[C@H](Cn2cncn2)C[C@@H]2CN(Cc3cccc(C#N)c3)CC[C@@H]21.O=C(O)C(F)(F)F.O=C(O)C(F)(F)F | 3.665% |
| Cc1oncc1C(=O)N1CC[C@H]2[C@H]1CCN2S(C)(=O)=O | 102.2% |
| CCN(CC(=O)NC(C)(C)C)Cc1cccc2c1OCCO2 | -0.7065% |
| COc1ccccc1OCC(=O)Nc1ncccc1C | -10% |
| O=C(c1cn(-c2cc(N3CCSCC3)ncn2)cn1)N1CCSCC1 | 23.31% |
| Cc1cccc(C)c1OC1CCN(Cc2ccn(C)c(=O)c2)CC1 | 80.01% |
| Cc1cccc(C(C)(C)CNC(=O)CN(C)S(=O)(=O)c2cccnc2)c1 | 4.775% |
| Cc1noc(CNc2c(N3CCCC3)cccc2N2CCCC2)n1 | 12% |
| NC(=O)c1cnc(NC2CCC(c3ccccc3)CC2)c(Cl)c1 (stereo not given) | -13.17% |
| N[C@@H]1CC[C@@H]1NC(=O)c1ccccc1OC(F)(F)C(F)F | -9.663% |
| Cc1csc([C@H]2C[C@@H]3CCN(C(=O)c4cnccn4)C[C@H]3O2)n1 | 7.08% |
| CN(Cc1cc(-c2ccccc2)no1)C(=O)CNS(C)(=O)=O | -3.143% |
| O[C@H]1CN(CCCOc2ccccc2F)CC[C@@]12CCCO2 | 134.4% |
| Cc1ccc2c(c1)C(N1CCOCC1)CC21CCNCC1 (stereo not given) | -7.905% |
| CC(C)N(Cc1cccc(F)c1)Cc1nc2c(cnn2C)c(=O)[nH]1 | -9.693% |
| Cc1cn2c(n1)CCC(NC(=O)CCn1ccnn1)C2 (stereo not given) | -2.127% |
| COC1CCCN(C(=O)NCCCF)C1 (stereo not given) | 5.737% |
| Cc1cccc(S(=O)(=O)NCC(C)(C)CC(C)O)c1C#N (stereo not given) | -19.79% |
